Laboratory results from PubChem BioAssay.
For some assays here: Results with a measured potency or affinity are listed apart. Some of the results follow. Active and inactive are the calls of the source.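 How the source made its calls, unless noted: active means primary screen hit whose calcium fluorescence ratio, in both repeats, exceeds the weak agonist control mean by 3 SD; inactive means the rest.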

Assays:
[1] = test system: TRPC4 beta (transient receptor potential cation channel C4), mouse; experiment: activators of mouse TRPC4 channel, confirmation, cell-based, Fluo4 calcium, HEK293 TRPC4beta/mu-opioid, duplicates, 10 µM (AID 2426;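 active means fluorescence ratio normalized to control raised more than 50% in primary screen plus both repeat runs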); conditions: Fluo4 calcium fluorescence, at 10 µM; active compounds read high
[2] = test system: transient receptor potential cation channel C4 beta (TRPC4), mouse; experiment: activators of mouse TRPC4 channel, confirmation, cell-based, second round, Fluo4, HEK293 TRPC4beta/mu-opioid, 1 µM (AID 2461;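 active means primary screen active and over 50% activation in each of two duplicate runs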); conditions: Fluo4 calcium fluorescence, at 1 µM; active compounds read high
[3] = test system: TRPC4 (transient receptor potential cation channel C4 beta), mouse; experiment: positive allosteric modulators of mouse TRPC4, confirmation, cell-based, second round, Fluo-4, HEK293 TRPC4beta/mu-opioid, 1 µM (AID 2554;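 active means primary screen hit whose fluorescence ratio, in both repeats, exceeds the weak agonist control mean by 3 SD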); conditions: DAMGO EC20, Fluo-4 calcium flux, at 1 µM; active compounds read high
[4] = test system: TRPC4 beta (transient receptor potential cation channel C4), mouse; experiment: positive allosteric modulators of mouse TRPC4, confirmation, cell-based, Fluo-4, HEK293 TRPC4beta/mu-opioid (AID 2555); conditions: DAMGO EC20, Fluo-4 calcium flux, at 10 µM; active compounds read high
[5] = molecular target: Short transient receptor potential channel 4 (Mus musculus) (UniProt Q9QUQ5); experiment: inhibitors of mouse TRPC4 channel, confirmation, cell-based, Fluo4, HEK293 TRPC4beta/mu-opioid (AID 2636;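 active means calcium signal cut by more than 3 SD below the full-agonist control yet still positive, in both repeats and the earlier primary screen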); conditions: DAMGO, Fluo4 calcium flux, at 10 µM; active compounds read high
[6] = molecular target: Short transient receptor potential channel 4 (Mus musculus) (UniProt Q9QUQ5); experiment: inhibitors of mouse TRPC4 channel, confirmation, cell-based, second round, Fluo4, HEK293 TRPC4beta/mu-opioid, 1 µM (AID 2637;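 active means calcium signal ratio cut to more than 3 SD under the fully stimulated control mean yet still positive, in both repeats and the primary screen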;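 on inhibition: percent of integrated ratio relative to wells lacking test compound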); conditions: Fluo4 calcium flux, DAMGO, at 1 µM; active compounds read high
[7] = molecular target: Short transient receptor potential channel 4 (Mus musculus) (UniProt Q9QUQ5); experiment: mouse TRPC4 channel activators, dose response, cell-based, HEK293 TRPC4/mu-opioid, Fluo-4 calcium (AID 434937;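 active means primary screen activator hit with a dose response curve and TRPC4 channel activation at any tested dose; inactive means no activation, no dose response, or not a primary hit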)
[8] = molecular target: Short transient receptor potential channel 4 (Mus musculus) (UniProt Q9QUQ5); experiment: TRPC4 positive allosteric modulators, dose response, cell-based, HEK293 TRPC4/mu-opioid, Fluo-4 calcium, EC20 DAMGO (AID 434941;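 active means earlier screen potentiator hit that boosts the TRPC4 ion channel at some dose, with a dose response; inactive means no potentiation, no dose response, or not a prior hit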;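 further: calcium entry triggered by an EC20 dose of DAMGO at the co-expressed mu-opioid receptor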)
[9] = molecular target: Short transient receptor potential channel 4 (Mus musculus) (UniProt Q9QUQ5); experiment: mouse TRPC4 channel inhibitors, dose response, cell-based, HEK293 TRPC4/mu-opioid, Fluo-4 calcium (AID 434942;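 active means primary screen inhibitor hit that blocks the TRPC4 channel at some tested dose, yielding a dose curve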)
[10] = molecular target: Short transient receptor potential channel 6 (Mus musculus) (UniProt Q61143); experiment: inhibition of mouse TRPC6 channel, confirmation, selectivity assay for TRPC4 inhibitor project, cell-based, HEK293, membrane potential dye, duplicate (AID 434948;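 active means active in primary screen and both duplicates, each dropping signal beyond three positive-control SD with fluorescence still positive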); conditions: HEK293 TRPC6, membrane potential dye fluorescence, at 10 µM; inhibition: active compounds read high, stimulated with maximal-effect acetylcholine unless noted; outcome: stimulated with maximal-effect acetylcholine unless noted
[11] = molecular target: Short transient receptor potential channel 6 (Mus musculus) (UniProt Q61143); experiment: activation of mouse TRPC6 channel, confirmation, selectivity assay for TRPC4 activator project, cell-based, HEK293, membrane potential dye, duplicate (AID 434950;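 active means membrane potential signal rise above negative control mean plus 3 SD in both duplicates, also active in the earlier TRPC4 screen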); conditions: HEK293 TRPC6, membrane potential fluorescence, at 10 µM; active compounds read high
[12] = molecular target: Short transient receptor potential channel 6 (Mus musculus) (UniProt Q61143); experiment: TRPC6 potentiation by TRPC4 potentiator hits, confirmation, selectivity assay for TRPC4 potentiator project, HEK293 cells, membrane potential dye, duplicate (AID 434952;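 active means compound raising the membrane signal above positive-control mean plus 3 SD in both repeats, and a primary screen hit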); conditions: HEK293 TRPC6, membrane potential dye fluorescence, at 10 µM; maximal acetylcholine added after compound unless noted
[13] = molecular target: Short transient receptor potential channel 4 (Mus musculus) (UniProt Q9QUQ5); experiment: calcium flux activators in TRPC4/5HT1a cells, counter-screen for TRPC4 activator project, cell-based, second counter screen, HEK293 TRPC4/5HT1a, Fluo-4 (AID 434977;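 active means calcium signal rise above buffer-control mean plus 5 SD in both duplicates, and also a hit in the primary screen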); conditions: Fluo-4 calcium flux, at 10 µM; active compounds read high
[14] = calcium flux inhibitors in TRPC4/5HT1a cells, confirmation, counter-screen for TRPC4 inhibitor project, cell-based, second counter screen, HEK293 TRPC4/5HT1a, Fluo-4 (AID 434978;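 active means primary screen active whose calcium signal fell more than 3 SD beyond the full-serotonin control mean in both duplicate plates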;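 on outcome: serotonin given first at submaximal then at maximal dose after compound preincubation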); conditions: Fluo-4 calcium flux, at 10 µM; inhibition: active compounds read high, serotonin added to trigger calcium flux unless noted; outcome: serotonin added to trigger calcium flux unless noted
[15] = test system: TRPC4 (mouse), co-expressed with 5HT1a in HEK293; experiment: calcium flux potentiators in TRPC4/5HT1a cells, confirmation, counter-screen for TRPC4 potentiator project, cell-based, second counter screen, HEK293 TRPC4/5HT1a, Fluo-4 (AID 434979;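 active means signal rise over 3 SD above mean of control wells given weak agonist, in both repeats and first screen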); conditions: Fluo-4 calcium flux, at 10 µM; outcome: serotonin added at its EC20 dose unless noted; potentiation: active compounds read high, serotonin added at its EC20 dose unless noted
[16] = calcium flux activation in mu-opioid HEK293 cells, confirmation, counter-screen for TRPC4 activator project, cell-based, HEK293 mu-opioid receptor line (AID 449723;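 active means hit in primary screen, with calcium signal over 5 SD above buffer well mean in both duplicates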;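 further: counter screen cells carry the mu-opioid receptor alone and lack TRPC4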); conditions: Fluo-4 calcium fluorescence, at 10 µM; active compounds read high
[17] = calcium flux enhancement in mu-opioid HEK293 cells, confirmation, counter-screen for TRPC4 allosteric potentiator project, cell-based, HEK293 mu-opioid receptor line (AID 449724;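 active means calcium signal rise more than 3 SD above the low-dose agonist control mean, in both duplicate plates and the primary screen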); conditions: Fluo-4 calcium flux, at 10 µM; compound added before EC20 DAMGO stimulus unless noted
[18] = molecular target: Inward rectifier potassium channel 2 (Mus musculus) (UniProt P35561); experiment: mouse Kir2.1 channel blockers, retest, confirmation, cell-based, FluxOR thallium flux, duplicate (AID 2032;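 active means Primary-screen hit whose thallium flux fell at least 3 control SD below untreated wells in both duplicates, with normal baseline fluorescence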;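 further: 0% = blank wells without stimulus and 100% = stimulated no-compound controls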); conditions: Kir2.1-expressing cells, FluxOR thallium flux fluorescence, at 10 µM; active compounds read low
[19] = nonspecific thallium flux effects in parental HEK293 cells, confirmation, counter-screen for Kir2.1 inhibitor project, cell-based, FluxOR thallium flux, duplicate, single concentration (AID 2105;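 active means dye signal at least 3 control SD above or below untreated wells in both duplicates, raw fluorescence within 3, either direction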); conditions: FluxOR thallium flux fluorescence, at 10 µM; 0% = unstimulated blank wells

Chain of Short transient receptor potential channel 6 (Mus musculus) (Q61143 whole entry, looked up): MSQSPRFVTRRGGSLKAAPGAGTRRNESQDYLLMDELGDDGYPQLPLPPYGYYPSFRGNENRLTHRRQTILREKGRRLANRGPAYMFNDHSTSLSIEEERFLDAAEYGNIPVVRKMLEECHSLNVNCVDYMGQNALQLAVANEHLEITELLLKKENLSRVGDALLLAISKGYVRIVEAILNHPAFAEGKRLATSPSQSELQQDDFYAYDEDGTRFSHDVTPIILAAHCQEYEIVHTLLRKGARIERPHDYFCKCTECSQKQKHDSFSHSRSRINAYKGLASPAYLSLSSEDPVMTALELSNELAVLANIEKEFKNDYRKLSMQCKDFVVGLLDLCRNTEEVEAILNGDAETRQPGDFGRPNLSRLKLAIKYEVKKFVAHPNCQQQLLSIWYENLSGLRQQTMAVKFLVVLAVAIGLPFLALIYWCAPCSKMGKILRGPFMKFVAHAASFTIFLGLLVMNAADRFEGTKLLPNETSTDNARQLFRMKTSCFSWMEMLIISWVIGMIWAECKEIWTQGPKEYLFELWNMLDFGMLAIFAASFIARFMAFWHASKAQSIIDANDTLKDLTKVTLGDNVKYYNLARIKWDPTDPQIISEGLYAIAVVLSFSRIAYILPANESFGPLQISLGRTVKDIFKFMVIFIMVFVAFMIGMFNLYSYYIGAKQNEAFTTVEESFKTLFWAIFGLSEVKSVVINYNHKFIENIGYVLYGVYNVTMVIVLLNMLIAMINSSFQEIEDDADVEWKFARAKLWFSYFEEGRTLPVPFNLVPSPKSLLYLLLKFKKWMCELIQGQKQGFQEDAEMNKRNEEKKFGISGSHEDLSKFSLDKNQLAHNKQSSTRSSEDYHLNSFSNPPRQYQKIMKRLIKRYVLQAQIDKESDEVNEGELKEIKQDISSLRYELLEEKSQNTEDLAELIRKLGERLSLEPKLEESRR
Chain of Short transient receptor potential channel 4 (Mus musculus) (Q9QUQ5 whole entry, looked up): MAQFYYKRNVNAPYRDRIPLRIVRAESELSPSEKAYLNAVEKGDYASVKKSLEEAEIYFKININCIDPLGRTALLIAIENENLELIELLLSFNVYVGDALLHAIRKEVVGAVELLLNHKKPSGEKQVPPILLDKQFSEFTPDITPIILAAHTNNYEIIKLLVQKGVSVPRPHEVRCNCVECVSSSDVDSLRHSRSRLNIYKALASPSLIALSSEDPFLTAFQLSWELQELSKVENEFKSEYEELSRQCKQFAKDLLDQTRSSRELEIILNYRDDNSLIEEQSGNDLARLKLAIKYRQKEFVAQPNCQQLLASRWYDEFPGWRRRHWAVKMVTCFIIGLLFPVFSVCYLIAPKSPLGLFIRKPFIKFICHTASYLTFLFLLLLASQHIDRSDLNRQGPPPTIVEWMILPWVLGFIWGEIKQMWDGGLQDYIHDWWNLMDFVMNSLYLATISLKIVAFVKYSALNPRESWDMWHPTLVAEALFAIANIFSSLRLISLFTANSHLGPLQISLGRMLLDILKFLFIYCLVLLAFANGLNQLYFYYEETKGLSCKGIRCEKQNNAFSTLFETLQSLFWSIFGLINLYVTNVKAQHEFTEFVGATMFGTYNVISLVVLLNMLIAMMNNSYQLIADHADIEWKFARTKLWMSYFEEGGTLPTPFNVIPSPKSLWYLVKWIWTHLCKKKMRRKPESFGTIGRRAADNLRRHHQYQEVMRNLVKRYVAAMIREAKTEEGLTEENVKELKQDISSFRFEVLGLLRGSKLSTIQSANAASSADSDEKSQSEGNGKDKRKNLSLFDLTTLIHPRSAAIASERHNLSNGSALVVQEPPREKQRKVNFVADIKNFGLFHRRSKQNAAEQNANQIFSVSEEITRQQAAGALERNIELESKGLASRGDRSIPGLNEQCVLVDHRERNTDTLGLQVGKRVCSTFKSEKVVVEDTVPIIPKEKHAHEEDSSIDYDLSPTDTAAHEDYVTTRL
Chain of Inward rectifier potassium channel 2 (Mus musculus) (P35561 whole entry, looked up): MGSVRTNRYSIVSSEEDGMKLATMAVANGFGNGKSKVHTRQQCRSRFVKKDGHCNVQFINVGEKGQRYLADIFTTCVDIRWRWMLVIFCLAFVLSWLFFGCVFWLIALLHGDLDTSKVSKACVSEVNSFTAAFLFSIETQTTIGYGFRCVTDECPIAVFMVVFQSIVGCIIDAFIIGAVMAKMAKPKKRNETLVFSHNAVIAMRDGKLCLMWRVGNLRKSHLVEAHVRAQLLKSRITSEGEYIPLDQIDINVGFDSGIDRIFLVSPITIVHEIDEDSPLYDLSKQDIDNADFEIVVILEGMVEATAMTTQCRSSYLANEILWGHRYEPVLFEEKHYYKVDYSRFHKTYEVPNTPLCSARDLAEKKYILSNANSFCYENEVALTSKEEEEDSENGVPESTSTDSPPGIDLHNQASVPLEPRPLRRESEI

Nc1ccccc1-[n+]1c(-c2ccccc2)cc(-c2ccccc2)cc1-c1ccccc1
active: potentiation [3] 27% | potentiation [15] 20.7%
inactive: outcome [1] | outcome [2] | outcome [4] | outcome [5] | outcome [6] | outcome [7] | outcome [8] | outcome [9] | outcome [10] | outcome [11] | outcome [12] | outcome [13] | outcome [14] | outcome [16] | outcome [17]

COc1ccc(C(=O)C2CN(C)CC2c2ccc(Cl)cc2)cc1 (stereo not drawn)
inactive: outcome [1] | outcome [2] | outcome [3] | outcome [4] | outcome [5] | outcome [6] | outcome [7] | outcome [8] | outcome [9] | outcome [10] | outcome [11] | outcome [12] | outcome [13] | outcome [14] | outcome [15] | outcome [16] | outcome [17]

FC(F)(F)c1ccc(CN2CCNCC2)cc1
active: potentiation [3] 26% | potentiation [4] 22% | potentiation [15] 25.6% [active compounds read high]
inactive: outcome [1] | outcome [2] | outcome [5] | outcome [6] | outcome [7] | outcome [8] | outcome [9] | outcome [10] inactive [setting not given] | outcome [11] | outcome [12] inactive [setting not given] | outcome [13] | outcome [14] inactive [setting not given] | outcome [16] | outcome [17] inactive [setting not given]

Fc1ccc(N2CCN(Cc3ccc4c(c3)OCO4)CC2)cc1
inactive: outcome [19]
active: Tl flux remaining, % of negative control (active compounds read low) [18] 36.5%

CN(CCOc1ccc(C=C2C(=O)NC(=O)NC2=O)cc1)c1ccccn1
active: inhibition [5] 61%
inactive: outcome [1] | outcome [2] | outcome [3] | outcome [4] | outcome [6] | outcome [7] | outcome [8] | outcome [9] | outcome [10] inactive [setting not given] | outcome [11] | outcome [12] inactive [setting not given] | outcome [13] | outcome [14] inactive [setting not given] | outcome [15] inactive [setting not given] | outcome [16] | outcome [17] inactive [setting not given]

CCN(CC)P(=O)(/C=C(\Cl)c1ccccc1)/C=C(\Cl)c1ccccc1
inactive: outcome [1] | outcome [2] | outcome [4] | outcome [5] | outcome [6] | outcome [7] | outcome [8] | outcome [9] | outcome [10] | outcome [11] | outcome [12] | outcome [13] | outcome [14] | outcome [15] | outcome [16] | outcome [17]
active: potentiation [3] 7%

c1ccc(C2NCc3ccccc3-n3cccc32)cc1 (stereo not drawn)
active: Tl flux remaining, % of negative control (active compounds read low) [18] 52%
inactive: outcome [19]

CCN(CC)CC(=O)Nc1ccc(Cl)cc1C(=O)c1ccccc1
active: inhibition [5] 89% | inhibition [14] 33.6%
inactive: outcome [1] | outcome [2] | outcome [3] | outcome [4] | outcome [6] | outcome [7] | outcome [8] | outcome [10] | outcome [11] | outcome [12] | outcome [13] | outcome [15] | outcome [16] | outcome [17]

CCOC(=O)C1(CCc2ccccc2)CCN(Cc2ccco2)CC1
inactive: outcome [1] | outcome [2] | outcome [3] | outcome [4] | outcome [6] | outcome [7] | outcome [8] | outcome [10] | outcome [11] | outcome [12] | outcome [13] | outcome [14] | outcome [15] | outcome [16] | outcome [17]
active: inhibition [5] 94%

CC(Cc1ccccc1Sc1ccccc1O)N(C)C (stereo not drawn)
inactive: outcome [1] | outcome [2] | outcome [3] | outcome [4] | outcome [7] | outcome [8] | outcome [11] | outcome [12] | outcome [13] | outcome [15] | outcome [16] | outcome [17]
active: inhibition [5] 99% | inhibition [6] 70% | inhibition [10] 50.5% | inhibition [14] 33%

CCc1nccc2c1[nH]c1ccccc12
inactive: outcome [1] | outcome [2] | outcome [3] | outcome [4] | outcome [7] | outcome [8] | outcome [10] | outcome [11] | outcome [12] | outcome [13] | outcome [15] | outcome [16] | outcome [17]
active: inhibition [5] 93% | inhibition [6] 63% | inhibition [14] 9.99%

COc1ccc(OC)c(N2Cc3ccccc3C2=N)c1
active: inhibition [5] 96% | inhibition [6] 56% | inhibition [14] 21.8%
inactive: outcome [1] | outcome [2] | outcome [3] | outcome [4] | outcome [7] | outcome [8] | outcome [10] | outcome [11] | outcome [12] | outcome [13] | outcome [15] | outcome [16] | outcome [17]

CC(C)CN(CC(C)C)c1ccc(C=C2C(=O)NC(=S)NC2=O)cc1[N+](=O)[O-]
inactive: outcome [1] | outcome [2] | outcome [3] | outcome [4] | outcome [7] | outcome [8] | outcome [10] inactive [setting not given] | outcome [11] | outcome [12] inactive [setting not given] | outcome [13] | outcome [15] inactive [setting not given] | outcome [16] | outcome [17] inactive [setting not given]
active: inhibition [5] 98% | inhibition [6] 52% | inhibition [14] 8.19% [active compounds read high]

Cc1ccc(C2CN(C)CC2C(=O)c2ccc(F)cc2)cc1 (stereo not drawn)
inactive: outcome [1] | outcome [2] | outcome [3] | outcome [4] | outcome [7] | outcome [8] | outcome [10] | outcome [11] | outcome [12] | outcome [13] | outcome [15] | outcome [16] | outcome [17]
active: inhibition [5] 87% | inhibition [6] 42% | inhibition [14] 38%

Cc1ccc(-c2nc(N(C)C3CCN(C)CC3)c3ccccc3n2)cc1
active: potentiation [3] 14% | potentiation [4] 24% | potentiation [15] 34.7%
inactive: outcome [1] | outcome [2] | outcome [5] | outcome [6] | outcome [7] | outcome [8] | outcome [9] | outcome [10] | outcome [11] | outcome [12] | outcome [13] | outcome [14] | outcome [16] | outcome [17]
